Results on 89 compounds are retold here after PubChem BioAssay AID624125 (The Scripps Research Institute Molecular Screening Center, 2012).

Values joined by “and” are separate entries in the source; they are usually repeats but may differ in a detail not shown here. Identical values can stand only once. Screen size: about 360,000 compounds; about 2,600 (0.72%) were called active.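 How the source made its calls: active means inhibition above its plate's cutoff, the mean inhibition of sample wells plus 3 SD (cut at about 27% in these data); inactive means the rest.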 For the sample, actives were picked, then their nearest neighbours and some compounds at random. Some compounds were tested as several samples or in several runs, with calls that do not always agree.

The target of the assay is Muscarinic acetylcholine receptor M4 (Homo sapiens) (UniProt P08173). The experiment in a line: CHRM4 blockers of acetylcholine calcium response – CHO cells, Fluo-8 calcium fluorescence, primary screen (AID 624125).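 Further: 0% = acetylcholine EC80 with DMSO and 100% = DMSO without agonist.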 To be noted: CHO-hM4 cells, ACh EC80, Fluo-8 calcium fluorescence; at 3 µM; stronger effect = higher value.
Chain of Muscarinic acetylcholine receptor M4 (Homo sapiens) (P08173 whole entry, looked up): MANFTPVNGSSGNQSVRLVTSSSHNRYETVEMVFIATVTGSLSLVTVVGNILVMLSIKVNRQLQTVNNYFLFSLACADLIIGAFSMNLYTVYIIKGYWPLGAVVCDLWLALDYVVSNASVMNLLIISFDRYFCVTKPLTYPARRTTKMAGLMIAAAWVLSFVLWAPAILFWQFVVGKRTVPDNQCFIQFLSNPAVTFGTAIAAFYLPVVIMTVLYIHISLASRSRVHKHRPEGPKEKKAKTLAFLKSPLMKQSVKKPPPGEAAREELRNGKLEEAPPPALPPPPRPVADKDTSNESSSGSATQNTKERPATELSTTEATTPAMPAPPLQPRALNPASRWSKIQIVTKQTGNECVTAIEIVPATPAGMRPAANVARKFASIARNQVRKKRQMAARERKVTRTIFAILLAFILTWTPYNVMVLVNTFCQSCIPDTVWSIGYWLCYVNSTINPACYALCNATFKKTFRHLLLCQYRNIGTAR
The inhibition is the change of the read-out against control, counted positive when it falls. In the case of `COc1ccccc1C(CNC(=O)c1cccc(S(=O)(=O)Nc2ccc(F)cc2)c1)N(C)C` (centres undefined), the inhibition was 48.7% (active). As to `Cc1ccc2c(C)c(C(=O)N(C)Cc3ccncn3)oc2c1C`, the inhibition was -3% (inactive). `COc1ccc(CCN2C(=O)N(c3ccc(OC)cc3)C(=O)C2CC(=O)Nc2ccc(OC)cc2)cc1` (centres undefined): the inhibition is -16.8% (inactive).

For `COc1ccc([C@H]2C[C@@H](n3cc(COC(=O)c4ccccc4)nn3)[C@H](O)CN2C(=O)c2cccs2)cc1`, the inhibition is -7.8% (inactive). As for `CCC(=O)Nc1cc(C(F)(F)F)ccc1N1CCCC1`, the inhibition was 3.82% (inactive). Consider `N=c1c2c3c(sc2ncn1CCCN1CCOCC1)CCCCC3`, for which the inhibition is 10.8% (inactive). As to `Cc1coc2c1c(C)cc1oc(=O)c(CC(=O)NCC(=O)N[C@H](C(=O)O)C(C)C)c(C)c12`, the inhibition was 12.9% (inactive).

As for `O=C(CN1CCN(Cc2ccccc2)CC1)Nc1ccc(F)c(F)c1`, the inhibition was 13% (inactive). With `COc1ccc(N2CC(C(=O)NCCN3C(=O)S/C(=C\c4cccnc4)C3=O)CC2=O)c(OC)c1` (centres undefined), the inhibition was -13.5% (inactive). Take `Cc1sc2c(c1C)c(=O)n(-c1ccccc1)c(=O)n2CC(=O)NCC1CCCO1` (centres undefined): the inhibition is 27.2% (active). With `COc1ccc(C(=O)NC2CC(C)(C)Cc3c2cnn3-c2ccccc2)c(OC)c1` (centres undefined) the figure was -2.19% (inactive); with `O=C(Nc1ccc(F)cc1)c1cc2c(s1)CCCC2`, 1.82% (inactive); with `COc1ccc(NC(=O)/C(Cl)=C(/Cl)S(=O)Cc2ccc(C)cc2)cn1` (centres undefined), 50.8% (active). With `COc1ccc(C(C#N)N2N=C(C)CC2(C)C)cc1` (centres undefined), the inhibition was -4.9% (inactive). For `CCCS(=O)(=O)Nc1ccc(-c2cn3c(n2)SCC3)cc1`, the inhibition was 4.45% (inactive). As for `COc1cccc2c1OCC(CN1CCN(C3CCCCC3)C(CCO)C1)=C2` (centres undefined), the figure is 26.6% (active); as for `Cc1ccc(NS(=O)(=O)c2cc3c(cc2C)NC(=O)CO3)cc1`, 2.56% (inactive); as for `CCOc1ccc(S(=O)(=O)Nc2ccc(C(=O)NCCCN3CCCC3=O)cc2)cc1`, -0.83% (inactive). With `COc1cc2c(cc1OC)C(c1cccc([N+](=O)[O-])c1)=NCC2` the figure was -14.9% (inactive). For `Cc1ccc(N(Cc2ccc(C(=O)Nc3ccccc3C(=O)NCc3ccco3)cc2)S(C)(=O)=O)cc1C`, the inhibition was 39.7% (active). As to `Cc1n[nH]c(=O)n1-c1ccc(Oc2ccccc2)cc1`, the inhibition was -7.75% (inactive). With `CCc1ccc(S(=O)(=O)NCC(O)COc2ccc(OC)cc2)cc1` (centres undefined) the figure was -13% (inactive); with `COC(CNC(=O)c1ccc2c(c1)ncn2-c1cc(C)cc(C)c1)OC`, -0.94% (inactive); with `Cc1ccccc1C(OCCN(C)C)C1CCCCC1` (centres undefined), 83% (active). As for `COC(=O)/C(=C1\Oc2ccc(C(C)(C)C)cc2S1)C(F)(F)F`, the inhibition is -0.07% (inactive). As for `Cc1sc2ncnc(N3CCC(C(=O)Nc4ccc(F)cc4Cl)CC3)c2c1C`, the inhibition is 46.6% (active). For `COc1ccc(C(CNCC(=O)Nc2ccccc2F)N(C)C)cc1` (centres undefined), the inhibition is -5.27% (inactive). As for `COc1cc(/C=C2/SC(=S)N(Cc3ccccc3)C2=O)cc(OC)c1O`, the inhibition is 34.3% (active). In the case of `CCCC(C(=O)OCCN(CC)CC)(c1ccccc1)c1ccccc1`, the inhibition was 42.8% (active). On to `CCCN(CCc1ccccc1)C1CCc2c(O)cccc2C1` (centres undefined), for which the inhibition is 50.8% (active). As for `CCCCSc1nc2c(c(=O)n1CC)SC(C)C2` (centres undefined), the inhibition is -22.6% (inactive). Turning to `CN(C)c1ccc(CNC23CN4CN(CN(C4)C2)C3)cc1`, the inhibition is 3.33% (inactive).

For `CCCCN1C(N)=NC[C@@H]1CC1CCCCC1`, the inhibition was -1.98% (inactive). For the compound `CC(c1ccccn1)N(C)C(=O)c1ccc2nc(Cc3cccc(Cl)c3)oc2c1` (centres undefined), the inhibition was 0.98% (inactive). With `CC1CCCN(c2ccc(C(=O)NCCc3ccccc3)cn2)C1` (centres undefined) the figure was -4.49% (inactive); with `O=C(CSc1ccc(-c2ccccn2)nn1)Nc1ccccc1`, 5.15% (inactive); with `Cc1ccc(S(=O)(=O)N2CCCC2C(=O)OCc2nc3sc(C)c(C)c3c(=O)[nH]2)cc1` (centres undefined), -8.5% (inactive). Regarding `CS(=O)(=O)N1CCN(CC(=O)NC2CCCC2)CC1`, the inhibition was 1.25% (inactive).

On to `O=C(Nc1ccccc1C(=O)N1CCOCC1)c1ccc(Cl)cc1`, for which the inhibition was -14.3% (inactive). On to `Cc1nn(CC(=O)NCC2CCCO2)c(=O)c2cc3ccccc3n12` (centres undefined), for which the inhibition is -2.94% (inactive). Consider `CCc1nc2c(OCc3ccccc3)cccn2c1N(C)C(=O)c1ccco1`, for which the inhibition was 8.33% (inactive).

As to `CC(=O)Nc1ccccc1OC(C)C(=O)N1CCC(C)CC1` (centres undefined), the inhibition was -7.56% (inactive). As for `COc1ccc(C(=O)NC2CCCc3c2cnn3-c2cccc(C)c2C)c(OC)n1` (centres undefined), the inhibition is 30.6% (active).

Turning to `Fc1ccccc1COc1ccccc1CNCc1ccncc1`, the inhibition is -4.74% (inactive). For the compound `Cc1ccc(C)c(N2CCN(C(=O)Cn3ncn4cccc4c3=O)CC2)c1`, the inhibition was -6.41% (inactive). Take `CCN(CC)CCNCC(=O)Nc1ccc(Oc2ccccc2)cc1`: the inhibition is -0.82% (inactive). With `CC1(C)Cc2c(sc3nc4n(c(=N)c23)CCCCC4)CO1` the figure was 3.83% (inactive); with `CCC1OC(c2ccc([N+](=O)[O-])cc2)=Nc2ccccc21` (centres undefined), 31.2% (active). For the compound `CCN(CC)P(=O)(C(NC(=O)OC)C(F)(F)C(F)(F)C(F)(F)C(F)F)N(CC)CC` (centres undefined), the inhibition was 2.64% (inactive).

With `COc1ccc(Cl)cc1C=CC=NNC(=O)c1ccncc1`, the inhibition is -14.8% (inactive). For `COc1cc(/C=C2\SC(=O)NC2=O)ccc1OCc1ccc(Cl)nc1`, the inhibition was -5.37% (inactive). As to `CCC(=O)Nc1ccc2nc(C)n(Cc3ccccc3Cl)c(=O)c2c1`, the inhibition was 6.19% (inactive). As for `O=C(CN1C(=O)/C(=C\c2ccc(C(F)(F)F)cc2)Sc2ccccc21)NCc1ccco1`, the figure is 14.8% (inactive); as for `c1ccc2cc3[nH]c(CN4CCCCC4)nc3cc2c1`, -0.37% (inactive). As for `CCN(CC(=O)Nc1ccc(NC(C)=O)cc1)C(=O)C1CC(=O)N(Cc2ccc(C)cc2)C1` (centres undefined), the figure is -10% (inactive); as for `O=C(/C=C/[C@H]1O[C@@H](n2ccc(=O)[nH]c2=O)[C@H](O)[C@@H]1O)NCc1ccccn1`, -0.74% (inactive); as for `Cc1ccc(S(=O)(=O)N2CCN(C(=O)COC(=O)CNC(=O)c3ccc(C(C)(C)C)cc3)CC2)c(C)c1`, 1.62% (inactive). On to `Cc1c(C(=O)NC2CCCCC2)oc2ccccc12`, for which the inhibition is -11.4% (inactive). As for `COc1ccc(C(CCN(Cc2ccc(OC)c(OC)c2)C(=O)CCl)c2ccccc2)cc1` (centres undefined), the inhibition is -0.52% (inactive). In the case of `Cc1ccc(S(=O)(=O)N(CC(=O)NCCSC2CCCCC2)c2ccccc2F)cc1`, the inhibition was -2.75% (inactive). On to `Cc1cccc2c1N(CCOc1ccccc1)C(=O)C2=O`, for which the inhibition was -0.73% (inactive). For `CCOC(=O)C(CC)Sc1ncnc2c1nnn2-c1ccc(F)cc1` (centres undefined), the inhibition is -1.34% (inactive). With `Cc1ccc(CN2CCN(Cc3ccc4ncccc4c3)CC2CCO)cc1` (centres undefined), the inhibition was -9.31% (inactive). With `CO/N=C(\C(=O)N[C@@H]1C(=O)N2C(C(=O)O)=C(COC(C)=O)CS[C@H]12)c1csc(N)n1` (stereo in doubt), the inhibition is -6.4% (inactive) and 79.2% (active) and 82.7% (active). `CC(C)(C)C(=O)/C(C#N)=C/c1ccc(O)cc1`: the inhibition is 3.63% (inactive). On to `CN(O)C(=S)c1ccccc1`, for which the inhibition is 31.7% (active). As for `c1ccc2c(c1)OC1OC2Oc2ccccc21`, the inhibition was -7.83% (inactive).

Turning to `CC(=O)N(CC1CCCO1)C1(C(=O)NC2CCCC2)CCCCC1` (centres undefined), the inhibition is -5.29% (inactive). As for `CN(CCc1ccccn1)C(=O)CCC1CCCN(Cc2ccccc2OC(F)F)C1` (centres undefined), the figure is 31.4% (active); as for `CN(CC(=O)Nc1ccc(S(=O)(=O)N2CCCC2)cc1)Cc1ccc(Cl)c(Cl)c1`, 4.23% (inactive). As to `CN(Cc1nc(-c2cnccn2)no1)Cc1n[nH]c2c1CCCCC2`, the inhibition was 37.3% (active). With `CCOc1ccc(NC(=O)C2CC(=O)N=C(N)S2)cc1` (centres undefined), the inhibition is -0.59% (inactive).

`Cc1ccc(C)c(N2CCN(C(=O)CCCCCn3c(=S)[nH]c4ccc(N5CCOCC5)cc4c3=O)CC2)c1`: the inhibition is 33.6% (active). Turning to `CCN(CC)CCCC(C)n1c2nc(=O)[nH]c(=O)c-2nc2cc(Cl)ccc21` (centres undefined), the inhibition is 38.6% (active). With `CCN1CCN(c2cc3nc(C)n(Cc4ccccc4)c(=O)c3cc2NC(=O)c2ccccc2F)CC1`, the inhibition was 84.6% (active). `O=C(CSc1ccc([N+](=O)[O-])cn1)Nc1ccc(N2CCOCC2)cc1`: the inhibition is -3.21% (inactive). Turning to `Cc1sc2nc(CSCC(=O)Nc3c(Cl)cccc3Cl)[nH]c(=O)c2c1C`, the inhibition was -1.67% (inactive). As for `COc1ccc(C(=O)OCC(=O)NCCCc2ccccc2)cc1OC`, the inhibition is 2.28% (inactive). In the case of `Cc1ccccc1C(OCC(O)CN1CCCCC1CCO)c1ccccc1` (centres undefined), the inhibition was 8.86% (inactive). With `CN(C)CC/C=C1\c2ccccc2CSc2ccccc21` the figure was 83% (active); with `OC[C@@H]1CN(Cc2ccc(-c3ccccc3)cc2)C[C@H](n2cnc3c(NC4CCCC4)ncnc32)O1`, 19.1% (inactive); with `CC(=O)NC(C(=O)NCC(N)=O)C(C)C` (centres undefined), -7.93% (inactive).

For the compound `Cc1ccc(C(C)C)cc1OCCN1CCCC1`, the inhibition is 9.89% (inactive). As to `Cc1nn(Cc2ccccc2)c(C)c1CNC(=O)c1ccc(F)c(S(=O)(=O)N2CCOCC2)c1`, the inhibition was -8.04% (inactive). As to `CCOCCCN1C(=O)CN(C2CCCCC2)C(=O)C1c1ccc(OCC)c(OC)c1` (centres undefined), the inhibition was 5.54% (inactive). As for `Cc1ccc(C2Nc3ccccc3C(=O)N2CCN2CCNC2=O)cc1` (centres undefined), the figure is -5.69% (inactive). With `CCN(CC)N=Nc1cccc(NC(C)=O)c1`, the inhibition was 5.94% (inactive).

On to `Cc1cccc(CSc2nnc(C)c(=O)n2N)c1`, for which the inhibition is -5.35% (inactive). Turning to `C=CC[C@@H](CC(=O)N[C@@H](CO)Cc1ccccc1)C(=O)NCCOC(=O)[C@@H](CC=C)CC(=O)OC(C)(C)C`, the inhibition was -5.01% (inactive).
